From PubChem BioAssay (NCI)
About 83,000 compounds went through this panel and 20% of them were active in at least one assay; those are over-represented in the sample as a whole.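 Method: cells in 96-well plates; compound added at one concentration; 48 h incubation; percent growth measured; values under 10 scored active.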 Values without a mark were called inactive.

These compounds were tested on SF-539 CNS (assay: NCI-60 one-dose screen, 48 h (100 = growth as untreated, 0 = no growth, -100 = all killed)). Conditions: 10 µM unless noted.

Structure (SMILES) | growth
O=C(O)c1c[nH]c2ccccc2c1=O | 93.9%
Cc1[nH]n(-c2ccccc2)c(=O)c1C=NC(=S)C(N)=S | 106%
CC(=O)N(C)N=Nc1ccc(C)cc1 | 101%
COc1ccc2c(Cl)cc(NC(=O)Nc3c(C)cccc3C)nc2c1 | 90.1%
O=C(c1ccc(Cl)cc1)N1CCCCC1 | 98.5%
CC(=O)NC(O)C(Cl)Cl (configuration not stated) | 90.6%
CCC(/C=C\C(C)=O)CC | 100%
CCOC(=O)C(COS(C)(=O)=O)(COS(C)(=O)=O)C(=O)OCC | 112%
CC(=O)NNC(=S)N/C=C/c1c(C)ccc([N+](=O)[O-])c1[N+](=O)[O-] | 99.7%
CC(=O)N(CCCCCCN(C(C)=O)C(C)=O)C(C)=O | 98.3% [100 µM]
CC(=O)NCNC(C)=O | 91.3%
NNc1ncccn1 | 105%
CC12CCC3c4ccc(O)cc4CCC3C1CCC2=O (configuration not stated) | 96.6%
Nc1cc2ccccc2c(O)c1O | 16.2%
S=c1nc(-c2ccccn2)c(-c2ccccn2)n[nH]1 | 111%
CC(C)Sc1ncnc2nc[nH]c12 | 100%
Clc1cccc(Cl)c1C1CSc2ccccc2N=C1c1ccccc1 (configuration not stated) | 101%
